Columns and labels:
Conditions in all cases: concentration: 1 μM, replicates: in singlicate; n = 1
[1] = tested on: CSNK2A2
[2] = tested on: T1, CTK
T1 construct: gene MATK

[3] = tested on: DAPK1
[4] = tested on: DAPK2
[5] = tested on: DAPK3
[6] = tested on: T2, DCAMKL1
T2 construct: gene DCLK1

[7] = tested on: T3, DCAMKL2
T3 construct: gene DCLK2

[8] = tested on: T4, DCAMKL3
T4 construct: gene DCLK3

[9] = tested on: DDR1
[10] = tested on: DDR2
[11] = tested on: T5, DLK
T5 construct: gene MAP3K12

[12] = tested on: T6, DMPK2
T6 construct: gene CDC42BPG

[13] = tested on: DMPK
[14] = tested on: T7, DRAK1
T7 construct: gene STK17A

[15] = tested on: T8, DRAK2
T8 construct: gene STK17B

[16] = tested on: DYRK1A
[17] = tested on: DYRK1B
[18] = tested on: DYRK2
[19] = tested on: EGFR
[20] = tested on: EIF2AK1
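Also: KINOMEscan kinase panel screen.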

Compound	%Inh [1]	%Inh [2]	%Inh [3]	%Inh [4]	%Inh [5]	%Inh [6]	%Inh [7]	%Inh [8]	%Inh [9]	%Inh [10]	%Inh [11]	%Inh [12]	%Inh [13]	%Inh [14]	%Inh [15]	%Inh [16]	%Inh [17]	%Inh [18]	%Inh [19]	%Inh [20]
CCC(=O)c1c(-c2ccccc2)c2cc(Cl)ccc2c(=O)n1Cc1cc(C(=O)NC2CC2)n(C)n1	3%	17%	14%	0%	0%	12%	0%	0%	26%	29%	49%	0%	0%	0%	3%	0%	48%	2%	0%	0%
COc1cc2nccc(Nc3cccc(Oc4ccccc4)c3)c2cc1OC.Cl [GW284543]	4%	10%	0%	0%	0%	11%	0%	23%	17%	9%	24%	0%	0%	2%	26%	6%	0%	11%	40%	0%
CCn1c(-c2ccoc2)nc2cnccc21 [SB-733887]	13%	0%	0%	0%	14%	34%	0%	0%	27%	14%	7%	0%	0%	0%	0%	10%	13%	6%	24%	8%
Cc1nnc(-c2ccc3ncn(-c4ccc(S(C)=O)cc4)c3c2)o1 (stereo not shown)	35%	0%	26%	0%	0%	37%	12%	9%	0%	0%	0%	0%	1%	3%	18%	0%	26%	7%	0%	0%
Nc1ncnc2c1ncn2-c1cccc2ccccc12 [SKF-97184]	0%	0%	0%	0%	0%	0%	13%	15%	0%	59%	0%	0%	0%	7%	0%	0%	30%	6%	45%	0%
O=C1NC(=O)C(c2ccccc2)=C1Nc1cccc(O)c1 [SB-390534]	0%	4%	0%	0%	0%	6%	0%	0%	0%	0%	0%	0%	0%	5%	0%	25%	0%	0%	7%	0%
CCn1c(-c2nonc2N)nc2ccccc21 [SB-693162/GW549034]	19%	31%	13%	0%	0%	0%	0%	13%	0%	0%	0%	0%	0%	9%	0%	49%	16%	37%	0%	48%
COC(=O)c1c(-c2ccccc2)c2cc(Br)ccc2c(=O)n1Cc1ccc(NC(=O)CCC(=O)O)cc1	19%	6%	0%	0%	0%	16%	0%	0%	2%	22%	0%	0%	0%	0%	0%	9%	48%	8%	0%	12%
COc1cc2ncn(-c3cc(OCc4ccncc4Br)c(C(N)=O)s3)c2cc1OC [GW854278]	18%	45%	28%	18%	6%	0%	2%	0%	0%	0%	12%	0%	3%	4%	5%	3%	8%	30%	27%	0%
Cc1cc(Nc2nc(-c3cccc(C)n3)nc3ccccc23)ccn1 [GW872411]	5%	18%	0%	0%	1%	26%	0%	0%	0%	0%	0%	2%	0%	0%	0%	0%	2%	0%	0%	0%
CCC(=O)c1c(-c2ccccc2)c2cc(Cl)ccc2c(=O)n1Cc1cc(S(C)(=O)=O)n(CCC(C)(C)O)n1	22%	0%	16%	3%	0%	15%	22%	21%	14%	0%	0%	17%	11%	14%	2%	27%	11%	62%	31%	19%
COc1ccc(-c2cc3c(C)nc(N)nc3n([C@H]3CC[C@H](O)CC3)c2=O)cn1	0%	0%	0%	0%	1%	0%	0%	0%	0%	0%	5%	0%	0%	0%	0%	0%	4%	0%	0%	0%
CCc1nc(-c2cccc(C)c2)c(-c2ccncc2)s1	0%	0%	11%	0%	9%	30%	2%	4%	30%	17%	0%	79%	0%	0%	0%	0%	0%	0%	0%	9%
O=C(Nc1ccc2c(c1)OCO2)NC1CCN(c2ccnc(NCc3ccc(F)cc3)n2)CC1 [GSK1379859]	22%	0%	22%	0%	0%	14%	0%	18%	9%	0%	22%	16%	0%	6%	0%	7%	14%	5%	44%	10%
CCCNC(=O)Nc1ccc(Oc2ncnc3ccn(C)c23)cc1	33%	35%	10%	0%	0%	35%	0%	0%	0%	8%	0%	0%	0%	0%	12%	16%	68%	24%	15%	0%
Nc1nc(-c2ccccc2F)c(-c2ccnc3ccccc23)s1 [GW560459]	0%	0%	0%	0%	13%	12%	1%	1%	7%	34%	36%	3%	0%	0%	3%	9%	4%	0%	36%	0%

Compound	%Inh [1]	%Inh [2]	%Inh [3]	%Inh [4]	%Inh [5]	%Inh [6]	%Inh [7]	%Inh [8]	%Inh [9]	%Inh [10]	%Inh [11]	%Inh [12]	%Inh [13]	%Inh [14]	%Inh [15]	%Inh [16]	%Inh [17]	%Inh [18]	%Inh [19]	%Inh [20]
CCCC(=O)Nc1n[nH]c2ncc(-c3cccc4ccccc34)cc12 [SB-642057]	0%	0%	20%	0%	24%	18%	0%	11%	3%	0%	0%	4%	0%	0%	0%	30%	0%	4%	20%	13%
COc1cc2ncn(-c3cc(OCc4ccc(S(C)(=O)=O)cc4)c(C(N)=O)s3)c2cc1OC [GW869979]	0%	15%	0%	0%	9%	1%	19%	0%	20%	2%	13%	10%	0%	0%	23%	22%	20%	1%	25%	7%
CCC(=O)c1c(-c2ccccc2)c2cc(Cl)ccc2c(=O)n1Cc1cc(S(C)(=O)=O)n(CC(N)=O)n1	4%	0%	0%	0%	6%	24%	2%	0%	0%	0%	0%	0%	0%	0%	0%	0%	0%	0%	0%	0%
COc1ccc(-n2cnc3c(N)ncnc32)cc1 [SKF-97236]	3%	3%	13%	1%	0%	13%	0%	9%	10%	0%	0%	0%	6%	43%	0%	1%	0%	0%	0%	31%
COc1cc(Nc2ccnc3ccc(C(F)(F)F)cc23)cc(OC)c1OC [GW577382]	62%	8%	0%	4%	26%	5%	0%	2%	0%	23%	32%	4%	0%	0%	0%	4%	16%	0%	27%	2%
CCS(=O)(=O)c1ccc(OC)c(Nc2ncc(-c3ccc(F)cc3)o2)c1.Cl [GW591947]	17%	0%	0%	0%	15%	9%	0%	6%	0%	4%	25%	13%	6%	10%	0%	12%	0%	17%	4%	5%
C[C@@H]1CC[C@H](C(=O)NC2CCCCC2)CN1c1cc(-c2ccc3c(N)n[nH]c3c2)nc(N)n1 [GSK2291363]	0%	0%	18%	47%	35%	14%	24%	0%	0%	3%	31%	23%	0%	20%	0%	23%	6%	20%	45%	0%
Cc1ccccc1COc1cc(-n2cnc3cc(Cl)ccc32)sc1C(N)=O [GW813349]	54%	0%	0%	0%	0%	0%	2%	10%	0%	1%	0%	2%	0%	0%	1%	15%	34%	19%	2%	6%
O=C(NCc1cccs1)c1cc(C(=O)c2c(Cl)cccc2Cl)c[nH]1 [GW823670]	0%	0%	0%	8%	22%	14%	18%	2%	26%	0%	0%	4%	6%	4%	0%	0%	16%	0%	0%	0%
O=c1cc(N2CCOCC2)nc2n(Cc3ccc(F)c(Cl)c3)ccn12 [GSK2297099]	6%	0%	23%	0%	23%	0%	0%	0%	10%	0%	6%	0%	0%	0%	0%	12%	39%	0%	18%	0%
CN(C)c1cc(-c2ccc3c(N)n[nH]c3c2)nc(N)n1 [GSK2219329]	11%	0%	0%	0%	0%	9%	0%	0%	0%	0%	7%	5%	0%	36%	0%	9%	5%	67%	43%	0%
O=C(Nc1n[nH]c2nc(-c3ccccc3)c(Br)cc12)C1CC1 [SB-708998]	4%	0%	0%	0%	0%	0%	0%	0%	23%	9%	17%	0%	0%	5%	0%	8%	0%	1%	1%	34%
COc1cc(OC)cc(-c2cc3cnc(N)nc3nc2NC(=O)NC(C)(C)C)c1	0%	1%	0%	0%	0%	0%	0%	0%	68%	11%	4%	0%	16%	0%	0%	0%	16%	0%	–	4%
COc1cc(Nc2nccc(N3CCC(NC(=O)C4COc5ccccc5O4)C3)n2)cc(OC)c1OC (stereo not shown) [GSK1379761]	0%	0%	0%	20%	11%	0%	0%	0%	1%	61%	60%	0%	0%	0%	0%	0%	5%	19%	43%	0%
COc1cc2nccc(Nc3ccc(OCc4ccc(NC(C)=O)cc4)cc3)c2cc1OC.Cl [GW440135]	0%	20%	0%	10%	1%	4%	0%	0%	0%	45%	27%	0%	0%	7%	0%	15%	1%	4%	18%	17%

From article PMC5540273 (PLoS ONE, 2017)
